Laboratory results reported in PubChem BioAssay (NCI).
Where “and” joins values, the source holds several entries; their conditions need not be identical. Equal values may be shown once. The panel holds about 83,000 compounds, 20% with a hit somewhere; the sample as a whole holds those more often.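 Single-dose data. Exposure time 48 hours. Values below 10 considered active.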 Calls of active or inactive are those of the source.

Key:
Test in all cases: NCI-60 one-dose screen, 48 h (100 = growth as untreated, 0 = no growth, -100 = all killed)
Details in all cases: 10 µM unless noted
SR leukemia = tested on: SR leukemia
RPMI-8226 leukemia = tested on: RPMI-8226 leukemia
OVCAR-8 ovarian = tested on: OVCAR-8 ovarian
OVCAR-5 ovarian = tested on: OVCAR-5 ovarian
OVCAR-4 ovarian = tested on: OVCAR-4 ovarian
SK-OV-3 ovarian = tested on: SK-OV-3 ovarian
IGROV1 ovarian = tested on: IGROV1 ovarian
OVCAR-3 ovarian = tested on: OVCAR-3 ovarian
HS 578T breast = tested on: HS 578T breast
NCI/ADR-RES ovarian = tested on: NCI/ADR-RES ovarian
T-47D breast = tested on: T-47D breast
BT-549 breast = tested on: BT-549 breast
MDA-MB-435 melanoma = tested on: MDA-MB-435 melanoma
SW-620 colon = tested on: SW-620 colon
MCF7 breast = tested on: MCF7 breast
HCT-116 colon = tested on: HCT-116 colon
HCC-2998 colon = tested on: HCC-2998 colon
KM12 colon = tested on: KM12 colon
MDA-MB-468 breast = tested on: MDA-MB-468 breast

Row | SMILES | growth (SR leukemia) | growth (RPMI-8226 leukemia) | growth (OVCAR-8 ovarian) | growth (OVCAR-5 ovarian) | growth (OVCAR-4 ovarian) | growth (SK-OV-3 ovarian) | growth (IGROV1 ovarian) | growth (OVCAR-3 ovarian) | growth (HS 578T breast) | growth (NCI/ADR-RES ovarian) | growth (T-47D breast) | growth (BT-549 breast) | growth (MDA-MB-435 melanoma) | growth (SW-620 colon) | growth (MCF7 breast) | growth (HCT-116 colon) | growth (HCC-2998 colon) | growth (KM12 colon) | growth (MDA-MB-468 breast)
1 | CC1(C)CC(=O)C2=C(C1)OC(N)=C(c1nc3ccccc3[nH]1)C2c1ccc(Cl)cc1 (centres undefined) | 41.4% (inactive) and 97.8% (inactive) | 45.8% (inactive) and 109% (inactive) | 69.2% (inactive) and 108% (inactive) | 101% (inactive) and 118% (inactive) | 57.6% (inactive) and 109% (inactive) | 111% (inactive) and 108% (inactive) | 62.3% (inactive) and 108% (inactive) | 47.8% (inactive) and 78.4% (inactive) | 6.8% (active) and 119% (inactive) | 78% (inactive) and 109% (inactive) | 72.3% (inactive) and 117% (inactive) | 57.5% (inactive) and 123% (inactive) | 60.5% (inactive) and 109% (inactive) | 81% (inactive) and 104% (inactive) | 56.4% (inactive) and 93.7% (inactive) | 63.4% (inactive) and 103% (inactive) | 76.9% (inactive) and 111% (inactive) | 36.7% (inactive) and 100% (inactive) | 47.3% (inactive) and 103% (inactive)
2 | CN(CCSSCCN1CCOCC1)C(=O)Oc1cc2c(c3ccccc13)[C@H](CCl)CN2C(=O)c1cc2cc(OCCCN3CCC3)ccc2[nH]1 | -26.2% (active) | -28.5% (active) | -15.7% (active) | -36.7% (active) | -28.7% (active) | -27.7% (active) | -22.1% (active) | -46.7% (active) | -16.8% (active) | -30.4% (active) | -41.9% (active) | -52.5% (active) | -36.5% (active) | -8.71% (active) | -60.8% (active) | -49.1% (active) | -64.7% (active) | – | -80% (active)
3 | O=C(N/N=C/c1ccc(-c2cccc([N+](=O)[O-])c2)s1)c1[nH]c2ccc(Br)cc2c1-c1ccccc1 | 69.9% (inactive) | 89.2% (inactive) | 95.9% (inactive) | 106% (inactive) | 82.1% (inactive) | 93.4% (inactive) | 102% (inactive) | 62.1% (inactive) | 82.4% (inactive) | 105% (inactive) | 92.5% (inactive) | 88.4% (inactive) | 98.3% (inactive) | 99% (inactive) | 54.4% (inactive) | 82.9% (inactive) | 107% (inactive) | – | 103% (inactive)
4 | CC[C@]12C=CCN3CC[C@]4(C(=C(C(=O)OC)C1)Nc1cc(OC)c([C@@H]5[C@H]6O[C@H]6[C@@]6(CC)CC(C(=O)OC)=C7Nc8cc(OC)ccc8[C@@]78CCN5[C@@H]68)cc14)[C@@H]32 | 5.93% (active) | 24.2% (inactive) | 53.1% (inactive) | 93.2% (inactive) | 59.8% (inactive) | 116% (inactive) | 64% (inactive) | 55.8% (inactive) | 87.2% (inactive) | 80.8% (inactive) | 25.7% (inactive) | 62.8% (inactive) | 57.6% (inactive) | 50.4% (inactive) | 17.2% (inactive) | 20.5% (inactive) | 112% (inactive) | – | 28.9% (inactive)
5 | COc1cc(NC(=O)CSc2nnc(-c3ccc(-c4nc5ccc(Cl)cc5[nH]4)cc3)o2)cc(OC)c1OC | 35.7% (inactive) | 25% (inactive) | 62.6% (inactive) | 71.4% (inactive) | 64.8% (inactive) | 109% (inactive) | 52.7% (inactive) | 21.7% (inactive) | 53.3% (inactive) | 63.6% (inactive) | 41.5% (inactive) | 70.7% (inactive) | -20.3% (active) | 40.1% (inactive) | 6.03% (active) | 33.2% (inactive) | 68.9% (inactive) | – | 3.14% (active)
6 | COc1ccc2[nH]cc(-c3cc4nc(-c5cn(C)c6ncc(Br)cc56)cc(N)n4n3)c2c1 | -16.1% (active) | -6.2% (active) | -55.2% (active) | -83.6% (active) | -36.5% (active) | -42.6% (active) | -77.3% (active) | -67.3% (active) | -27.8% (active) | -44.8% (active) | -62.7% (active) | -57.3% (active) | -61.6% (active) | -74.4% (active) | -59.7% (active) | -95.9% (active) | -95% (active) | – | -83.1% (active)
7 | COc1c2c(c(Br)c3c1C(CCc1ccccc1)N(C)CC3)OCO2 (centres undefined) | 31% (inactive) | 16.7% (inactive) | 48.4% (inactive) | 29.9% (inactive) | 59.9% (inactive) | 76.8% (inactive) | 19.5% (inactive) | 55.5% (inactive) | 61.4% (inactive) | 40% (inactive) | 33.6% (inactive) | 3.17% (active) | 13.9% (inactive) | 11.9% (inactive) | 18.6% (inactive) | 11% (inactive) | 27.4% (inactive) | – | 41.8% (inactive)
8 | Cc1cc(Cl)ccc1NC(=O)Nc1ccc(-c2ccc3c(c2)NC(=O)/C3=C\c2ccc[nH]2)cc1 | 69.3% (inactive) | 100% (inactive) | 104% (inactive) | 108% (inactive) | 84.7% (inactive) | 125% (inactive) | 96.2% (inactive) | 119% (inactive) | 102% (inactive) | 104% (inactive) | 26.4% (inactive) | 79.1% (inactive) | 98.6% (inactive) | 89.3% (inactive) | 18.7% (inactive) | 108% (inactive) | 118% (inactive) | – | -2.85% (active)
9 | COc1ccc(Nc2nnc(-c3c[nH]c4ccccc34)o2)cc1 | 70.5% (inactive) | 32.5% (inactive) | 86.2% (inactive) | 103% (inactive) | 85.3% (inactive) | 74.2% (inactive) | 60.9% (inactive) | 94.4% (inactive) | 81.2% (inactive) | 73.8% (inactive) | 71.9% (inactive) | 77.8% (inactive) | 81.9% (inactive) | 93% (inactive) | 58.6% (inactive) | 92.4% (inactive) | 108% (inactive) | – | -7.14% (active)
10 | c1ccc(CSc2nnc(-c3ccc4nc(-c5ccccc5)[nH]c4c3)o2)cc1 | 63.6% (inactive) | 36.7% (inactive) | -23.2% (active) | 75.3% (inactive) | -43.7% (active) | 87% (inactive) | 63.6% (inactive) | 27.4% (inactive) | -1.88% (active) | -40.3% (active) | 15.4% (inactive) | 35.4% (inactive) | 9.59% (active) | 10% (inactive) | 1.53% (active) | 2.99% (active) | 62% (inactive) | – | 2.91% (active)
11 | CC[C@]12C=CCN3CC[C@@]4(c5ccc(OC)cc5N(C)[C@H]4[C@@](O)(C(=O)OC)[C@@H]1OC(=O)CCCC[P+](c1ccc(F)cc1)(c1ccc(F)cc1)c1ccc(F)cc1)[C@@H]32 | 28.8% (inactive) | 4.14% (active) | 20% (inactive) | 49.7% (inactive) | 33.1% (inactive) | 41.4% (inactive) | -42.8% (active) | 12.6% (inactive) | -2.23% (active) | 105% (inactive) | 12.8% (inactive) | -23.5% (active) | -16% (active) | 36.9% (inactive) | 5.18% (active) | 23.4% (inactive) | 19.4% (inactive) | – | -74.6% (active)
12 | N#Cc1c(NC(=O)N2CCOCC2)n(-c2ccc(OC(F)(F)F)cc2)c2cc(F)ccc12 | 80% (inactive) | 57.9% (inactive) | 99.1% (inactive) | 88.2% (inactive) | 87% (inactive) | 120% (inactive) | 105% (inactive) | 111% (inactive) | 102% (inactive) | 80.5% (inactive) | 77.4% (inactive) | 139% (inactive) | 92.4% (inactive) | – | 89% (inactive) | 80.5% (inactive) | 110% (inactive) | 92.5% (inactive) | –
13 | Cc1cc(C)c2[nH]c(=O)c(C(c3nnnn3Cc3ccc4c(c3)OCO4)N3CCN(C)CC3)cc2c1 (centres undefined) | 96.9% (inactive) | 100% (inactive) | 114% (inactive) | 108% (inactive) | 108% (inactive) | 111% (inactive) | 111% (inactive) | 122% (inactive) | 108% (inactive) | 108% (inactive) | 112% (inactive) | 106% (inactive) | 106% (inactive) | 110% (inactive) | 101% (inactive) | 105% (inactive) | 121% (inactive) | – | 113% (inactive)
14 | N#CC1=C(c2cccs2)Nc2c(c(-c3ccccc3)nn2-c2ccccc2)C12C(=O)Nc1ccccc12 (centres undefined) | 1.46% (active) | 34.5% (inactive) | 24.2% (inactive) | 57.7% (inactive) | 29.2% (inactive) | 28.4% (inactive) | 50.7% (inactive) | 12.7% (inactive) | 4.59% (active) | 61.6% (inactive) | 17.3% (inactive) | -41.8% (active) | 28.3% (inactive) | 8.74% (active) | 31.4% (inactive) | 5.53% (active) | 38.1% (inactive) | 9.03% (active) | -9.71% (active)
15 | O=C(c1ccc(Cl)cc1)C1[C@H](c2ccccc2Cl)[C@@H](c2ccccc2)NC12C(=O)Nc1ccccc12 (some centres undefined) | -41% (active) | -0.108% (active) | -31% (active) | -5.18% (active) | 2.24% (active) | 23.1% (inactive) | -2.25% (active) | -15.5% (active) | -38.3% (active) | -62.5% (active) | -6.74% (active) | -77.4% (active) | -82.8% (active) | -5.33% (active) | -19% (active) | -91.3% (active) | -46.2% (active) | – | -44.8% (active)
16 | O=C(Nc1ccc(F)cc1)Nc1nc2ccc([N+](=O)[O-])cc2s1 | 12.9% (inactive) | -23.5% (active) | 11.4% (inactive) | 24% (inactive) | 16.4% (inactive) | -5.21% (active) | 27.1% (inactive) | 22.6% (inactive) | -8.39% (active) | 6.37% (active) | -18.1% (active) | -53.2% (active) | 0.0184% (active) | 7.92% (active) | 1.6% (active) | 1.02% (active) | 11.8% (inactive) | – | -23.4% (active)
